According to PubChem BioAssay (EPA / NIEHS):
Where “and” joins values, the source holds several entries; their conditions need not be identical. Equal values may be shown once. Results filed as inconclusive are left out. Where a structure was tested more than once in an assay, its records may differ in their call. Calls of active or inactive are those of the source. The calls were made as follows: active = hit-call score of the fitted dose curve at least 0.9, where 1 is the maximum; inconclusive = response in the unintended direction; inactive = score below 0.9.

How the values were obtained:
[1] = target: human Histamine 1 Receptor (H1), HRH1 (gene 3269) (UniProt P35367); assay: NVS_GPCR_hH1: NovaScreen (NVS) G Protein-Coupled Receptor Assay for human Histamine 1 Receptor (H1) (AID 2283268)
Sequence of human Histamine 1 Receptor (H1), HRH1 (gene 3269) (P35367 whole entry, looked up): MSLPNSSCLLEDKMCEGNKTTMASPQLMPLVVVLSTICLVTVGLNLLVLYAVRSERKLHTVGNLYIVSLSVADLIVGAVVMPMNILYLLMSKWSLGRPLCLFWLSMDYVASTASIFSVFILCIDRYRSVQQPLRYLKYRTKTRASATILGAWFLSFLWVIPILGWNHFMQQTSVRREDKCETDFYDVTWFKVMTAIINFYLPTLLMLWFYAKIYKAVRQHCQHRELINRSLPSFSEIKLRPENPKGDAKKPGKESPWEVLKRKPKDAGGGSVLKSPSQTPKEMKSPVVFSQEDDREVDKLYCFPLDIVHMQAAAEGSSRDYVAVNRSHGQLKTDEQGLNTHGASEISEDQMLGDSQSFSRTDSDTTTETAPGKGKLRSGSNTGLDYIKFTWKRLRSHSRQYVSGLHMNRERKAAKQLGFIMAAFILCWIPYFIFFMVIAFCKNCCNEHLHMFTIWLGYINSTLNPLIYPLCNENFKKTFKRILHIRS
Outline: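 Filter-based scintillation detection of radioligand binding to human H1, 1 h incubation; chemicals screened in duplicate at 25 uM, then concentration-response; signal loss relative to DMSO taken as activity.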

[2] = target: guinea pig Leukotriene D4 Receptor (LTD4), CYSLTR1 (gene 100135514) (UniProt Q2NNR5); assay: NVS_GPCR_gLTD4: NovaScreen (NVS) G Protein-Coupled Receptor Assay for guinea pig Leukotriene D4 Receptor (LTD4) (AID 2283248)
Sequence of guinea pig Leukotriene D4 Receptor (LTD4), CYSLTR1 (gene 100135514) (Q2NNR5 whole entry, looked up): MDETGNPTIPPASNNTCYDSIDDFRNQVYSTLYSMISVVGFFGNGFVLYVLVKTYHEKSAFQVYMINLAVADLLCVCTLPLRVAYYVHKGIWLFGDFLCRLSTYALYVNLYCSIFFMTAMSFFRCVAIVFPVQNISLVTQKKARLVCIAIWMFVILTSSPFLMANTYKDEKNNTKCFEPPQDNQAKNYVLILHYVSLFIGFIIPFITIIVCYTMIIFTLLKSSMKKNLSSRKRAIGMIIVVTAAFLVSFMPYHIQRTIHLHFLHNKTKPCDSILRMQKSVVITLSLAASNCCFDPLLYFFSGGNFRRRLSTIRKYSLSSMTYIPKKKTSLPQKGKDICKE
Outline: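 Guinea pig lung membrane preparation; bound radioligand measured by filter scintillation after 1 h, loss of signal versus DMSO marking displacement. Compounds tested at 25 uM in duplicate, hits retested to max 50 uM.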

[3] = target: human Serotonin, 5-Hydroxytryptamine Receptor 5A (5HT5A), HTR5A (gene 3361) (UniProt P47898); assay: NVS_GPCR_h5HT5A: NovaScreen (NVS) G Protein-Coupled Receptor Assay for human Serotonin, 5-Hydroxytryptamine Receptor 5A (5HT5A) (AID 2283251)
Sequence of human Serotonin, 5-Hydroxytryptamine Receptor 5A (5HT5A), HTR5A (gene 3361) (P47898 whole entry, looked up): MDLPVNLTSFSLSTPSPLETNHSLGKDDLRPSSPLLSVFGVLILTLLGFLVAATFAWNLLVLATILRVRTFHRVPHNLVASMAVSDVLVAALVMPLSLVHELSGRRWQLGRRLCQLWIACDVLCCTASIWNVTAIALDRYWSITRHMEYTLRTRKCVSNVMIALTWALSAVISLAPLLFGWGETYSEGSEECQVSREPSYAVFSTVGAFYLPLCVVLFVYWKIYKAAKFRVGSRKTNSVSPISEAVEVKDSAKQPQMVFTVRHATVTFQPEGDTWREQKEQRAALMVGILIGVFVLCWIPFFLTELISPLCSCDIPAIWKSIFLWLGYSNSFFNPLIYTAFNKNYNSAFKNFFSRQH
Outline: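 Membranes from HEK293 cells, radioligand binding read by filtration and scintillation after 1 h. Single-concentration duplicate testing at 25 uM, then concentration-response for actives; positive-direction fitting relative to DMSO.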

[4] = target: human Adenosine A1 Receptor (AdoRA1), ADORA1 (gene 134) (UniProt P30542); assay: NVS_GPCR_hAdoRA1: NovaScreen (NVS) G Protein-Coupled Receptor Assay for human Adenosine A1 Receptor (AdoRA1) (AID 2283254)
Sequence of human Adenosine A1 Receptor (AdoRA1), ADORA1 (gene 134) (P30542 whole entry, looked up): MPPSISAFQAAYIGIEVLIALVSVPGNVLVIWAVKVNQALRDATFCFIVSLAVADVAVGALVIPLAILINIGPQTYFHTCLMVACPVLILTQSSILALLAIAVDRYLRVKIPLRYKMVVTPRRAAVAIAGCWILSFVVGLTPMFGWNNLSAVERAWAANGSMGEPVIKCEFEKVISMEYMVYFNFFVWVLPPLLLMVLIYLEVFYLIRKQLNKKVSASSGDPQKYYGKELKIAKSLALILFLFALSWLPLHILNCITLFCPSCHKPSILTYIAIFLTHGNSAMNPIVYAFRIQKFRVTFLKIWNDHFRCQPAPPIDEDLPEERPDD
Outline: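 Membranes from human cortical tissue were incubated with radioligand and test chemical for 1 hour, then filtered and counted. Activity was taken as signal loss relative to DMSO, screened at 25 uM in duplicate before concentration-response follow-up.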

[5] = target: human Adrenergic, Beta 1 Receptor (Adrb1), ADRB1 (gene 153) (UniProt P08588); assay: NVS_GPCR_hAdrb1: NovaScreen (NVS) G Protein-Coupled Receptor Assay for human Adrenergic, Beta 1 Receptor (Adrb1) (AID 2283258)
Sequence of human Adrenergic, Beta 1 Receptor (Adrb1), ADRB1 (gene 153) (P08588 whole entry, looked up): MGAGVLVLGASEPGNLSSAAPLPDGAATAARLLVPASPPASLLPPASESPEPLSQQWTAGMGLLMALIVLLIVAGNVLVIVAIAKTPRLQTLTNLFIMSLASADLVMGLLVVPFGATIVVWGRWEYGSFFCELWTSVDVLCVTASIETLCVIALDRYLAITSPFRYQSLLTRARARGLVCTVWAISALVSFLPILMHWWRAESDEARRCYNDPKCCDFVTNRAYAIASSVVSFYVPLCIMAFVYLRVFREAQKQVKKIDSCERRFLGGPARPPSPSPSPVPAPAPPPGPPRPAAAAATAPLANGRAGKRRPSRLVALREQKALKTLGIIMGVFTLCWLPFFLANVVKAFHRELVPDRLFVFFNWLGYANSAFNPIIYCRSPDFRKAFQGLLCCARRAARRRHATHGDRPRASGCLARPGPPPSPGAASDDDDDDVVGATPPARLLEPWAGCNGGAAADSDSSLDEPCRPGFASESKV
Outline: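 Membranes/protein extracted from human neuroepithelioma cells, radioligand competition binding read by filtration and scintillation 2 h post-dose. Single 25 uM duplicate screen, then concentration-response follow-up; DMSO as negative control.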

[6] = target: human Adrenergic, Alpha 2c Receptor (Adra2C), ADRA2C (gene 152) (UniProt P18825); assay: NVS_GPCR_hAdra2C: NovaScreen (NVS) G Protein-Coupled Receptor Assay for human Adrenergic, Alpha 2c Receptor (Adra2C) (AID 2283259)
Sequence of human Adrenergic, Alpha 2c Receptor (Adra2C), ADRA2C (gene 152) (P18825 whole entry, looked up): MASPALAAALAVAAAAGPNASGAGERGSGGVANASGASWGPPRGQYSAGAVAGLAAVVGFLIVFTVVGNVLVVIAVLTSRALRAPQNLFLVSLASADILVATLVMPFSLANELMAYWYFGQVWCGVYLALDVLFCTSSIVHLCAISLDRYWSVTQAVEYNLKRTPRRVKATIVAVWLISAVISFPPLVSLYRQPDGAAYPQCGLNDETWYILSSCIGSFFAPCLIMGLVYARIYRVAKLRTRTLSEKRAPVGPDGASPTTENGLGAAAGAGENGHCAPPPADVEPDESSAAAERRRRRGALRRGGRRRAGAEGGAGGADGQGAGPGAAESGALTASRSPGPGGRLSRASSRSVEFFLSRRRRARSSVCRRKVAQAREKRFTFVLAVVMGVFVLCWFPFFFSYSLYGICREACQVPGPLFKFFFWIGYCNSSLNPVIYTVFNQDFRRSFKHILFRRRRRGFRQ
Outline: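 Screened first in duplicate at 25 uM, with actives then run as concentration series. Membranes from Sf9 cells were exposed for 1 h, and displacement of radioligand was counted after filtration, using DMSO as baseline.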

[7] = target: Beta-2 adrenergic receptor (Homo sapiens) (UniProt P07550); assay: NVS_GPCR_hAdrb2: NovaScreen (NVS) G Protein-Coupled Receptor Assay for human Adrenergic, Beta 2 Receptor (Adrb2) (AID 2283261)
Outline: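 Compounds screened in duplicate at 25 uM, then actives in concentration series. Human beta-2 receptor from CHO material, cell-free; radioligand displacement after 1 h measured by filtration and scintillation against DMSO baseline.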

[8] = target: human Dopamine Receptor D2 (DRD2), DRD2 (gene 1813) (UniProt P14416); assay: NVS_GPCR_hDRD2s: NovaScreen (NVS) G Protein-Coupled Receptor Assay for human Dopamine Receptor D2 (DRD2) (AID 2283266)
Outline: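 Test compound (25 uM, duplicate in the primary screen; concentration series at follow-up) competed with radioligand for human DRD2 in CHO-derived membrane protein. Filter-based scintillation counting was done 1.5 hours after dosing, with loss of signal analysed against DMSO.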

[9] = target: guinea pig Opioid, Kappa 1 Receptor (OpiateK), OPRK1 (gene 100135587) (UniProt P41144); assay: NVS_GPCR_gOpiateK: NovaScreen (NVS) G Protein-Coupled Receptor Assay for guinea pig Opioid, Kappa 1 Receptor (OpiateK) (AID 2283252);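 also: radioligand displacement from kappa opioid receptor in guinea pig cerebellar membranes; active means reduced radioligand binding relative to DMSO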
Sequence of guinea pig Opioid, Kappa 1 Receptor (OpiateK), OPRK1 (gene 100135587) (P41144 whole entry, looked up): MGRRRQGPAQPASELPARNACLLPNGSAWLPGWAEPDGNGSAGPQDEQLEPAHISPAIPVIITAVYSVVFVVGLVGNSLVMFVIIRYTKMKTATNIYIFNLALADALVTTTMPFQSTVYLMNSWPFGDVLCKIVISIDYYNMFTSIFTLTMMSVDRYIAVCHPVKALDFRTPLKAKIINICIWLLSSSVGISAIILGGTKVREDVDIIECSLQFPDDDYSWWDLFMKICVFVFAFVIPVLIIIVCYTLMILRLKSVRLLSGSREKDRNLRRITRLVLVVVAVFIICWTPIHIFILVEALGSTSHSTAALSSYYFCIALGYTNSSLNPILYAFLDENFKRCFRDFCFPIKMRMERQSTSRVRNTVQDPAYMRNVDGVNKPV
Outline: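 Cell-free tissue prep: guinea pig cerebellar membranes, radioligand displacement, 2 h incubation. Readout: filtration plus scintillation counting. Primary single-point 25 uM duplicate; actives retested in concentration series; DMSO negative control.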

[10] = target: human Adenosine A2a Receptor (AdoRA2a), ADORA2A (gene 135) (UniProt P29274); assay: NVS_GPCR_hAdoRA2a: NovaScreen (NVS) G Protein-Coupled Receptor Assay for human Adenosine A2a Receptor (AdoRA2a) (AID 2283256)
Sequence of human Adenosine A2a Receptor (AdoRA2a), ADORA2A (gene 135) (P29274 whole entry, looked up): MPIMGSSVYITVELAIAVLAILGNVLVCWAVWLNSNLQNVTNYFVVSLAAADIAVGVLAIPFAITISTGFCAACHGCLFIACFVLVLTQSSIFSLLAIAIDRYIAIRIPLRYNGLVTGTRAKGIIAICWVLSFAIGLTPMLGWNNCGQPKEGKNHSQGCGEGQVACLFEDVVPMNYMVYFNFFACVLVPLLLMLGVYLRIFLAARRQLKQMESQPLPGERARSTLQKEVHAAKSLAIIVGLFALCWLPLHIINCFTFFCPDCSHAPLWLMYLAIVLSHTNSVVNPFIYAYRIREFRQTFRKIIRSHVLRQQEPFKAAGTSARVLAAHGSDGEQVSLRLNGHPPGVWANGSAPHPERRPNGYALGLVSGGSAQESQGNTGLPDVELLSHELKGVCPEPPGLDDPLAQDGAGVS
Outline: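 Compounds screened in duplicate at 25 uM, with actives followed up in concentration series, for displacement of a radioligand from HEK293-derived receptor protein. Bound counts read by filter scintillation at 1.5 hours, DMSO as baseline.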

[11] = tested on: guinea pig Muscarinic, Peripheral (Mperiperal) Receptor, Non-selective Binding, gene 100379235; assay: NVS_GPCR_gMPeripheral_NonSelective: NovaScreen (NVS) G Protein-Coupled Receptor Assay for guinea pig Muscarinic, Peripheral (Mperiperal) Receptor, Non-selective Binding (AID 2283250)
Outline: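 Screened in duplicate at 25 uM, hits retested in concentration series to 50 uM max, using bladder membrane radioligand displacement from guinea pig. Filtration and scintillation counting 1 h post-dose, fitted relative to DMSO.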

[12] = target: human Serotonin, 5-Hydroxytryptamine Receptor 7 (5HT7), HTR7 (gene 3363) (UniProt P34969); assay: NVS_GPCR_h5HT7: NovaScreen (NVS) G Protein-Coupled Receptor Assay for human Serotonin, 5-Hydroxytryptamine Receptor 7 (5HT7) (AID 2283255);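 also: hits reduce specific radioligand binding relative to DMSO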
Sequence of human Serotonin, 5-Hydroxytryptamine Receptor 7 (5HT7), HTR7 (gene 3363) (P34969 whole entry, looked up): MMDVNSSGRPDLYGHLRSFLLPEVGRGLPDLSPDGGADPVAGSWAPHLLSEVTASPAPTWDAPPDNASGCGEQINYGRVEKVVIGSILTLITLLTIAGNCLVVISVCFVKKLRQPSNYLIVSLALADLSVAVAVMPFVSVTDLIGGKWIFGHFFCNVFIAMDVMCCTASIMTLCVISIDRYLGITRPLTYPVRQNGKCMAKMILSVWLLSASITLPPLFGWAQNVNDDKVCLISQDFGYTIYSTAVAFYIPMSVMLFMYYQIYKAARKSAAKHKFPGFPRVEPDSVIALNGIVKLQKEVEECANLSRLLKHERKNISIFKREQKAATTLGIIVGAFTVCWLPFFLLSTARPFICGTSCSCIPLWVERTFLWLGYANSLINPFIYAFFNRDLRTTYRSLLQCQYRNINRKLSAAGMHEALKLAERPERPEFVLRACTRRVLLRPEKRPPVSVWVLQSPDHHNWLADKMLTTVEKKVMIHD
Outline: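 Filter-bound radioactivity counted after 1 h, with loss of specific radioligand binding fitted against DMSO. Membrane protein came from CHO cells expressing human 5HT7. Chemicals were tested first at 25 uM in duplicate, then in concentration series if active.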

[13] = target: human Adrenergic, Alpha 2A Receptor (Adra2A), ADRA2A (gene 150) (UniProt P08913); assay: NVS_GPCR_hAdra2A: NovaScreen (NVS) G Protein-Coupled Receptor Assay for human Adrenergic, Alpha 2A Receptor (Adra2A) (AID 2283257)
Sequence of human Adrenergic, Alpha 2A Receptor (Adra2A), ADRA2A (gene 150) (P08913 whole entry, looked up): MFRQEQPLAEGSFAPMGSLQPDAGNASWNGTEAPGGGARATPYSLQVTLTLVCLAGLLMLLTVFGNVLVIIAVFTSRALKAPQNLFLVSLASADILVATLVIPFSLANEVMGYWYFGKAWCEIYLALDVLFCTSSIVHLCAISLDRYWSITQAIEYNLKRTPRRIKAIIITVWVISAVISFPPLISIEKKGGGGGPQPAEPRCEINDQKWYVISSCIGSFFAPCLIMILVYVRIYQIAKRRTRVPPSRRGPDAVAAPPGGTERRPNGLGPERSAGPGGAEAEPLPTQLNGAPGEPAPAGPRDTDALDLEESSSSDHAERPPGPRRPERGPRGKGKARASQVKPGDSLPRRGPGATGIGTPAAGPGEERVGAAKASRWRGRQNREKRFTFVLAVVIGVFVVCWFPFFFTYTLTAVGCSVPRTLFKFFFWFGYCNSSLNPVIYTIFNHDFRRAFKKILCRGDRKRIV
Outline: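 Displacement of a specific radioligand from HT29 membrane protein was counted by filter scintillation after 1 h. Compounds were screened in duplicate at 25 uM, and actives were retested in concentration series. Fitting was positive-direction against DMSO.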

[14] = target: human Dopamine Receptor D4.4 (DRD4.4), DRD4 (gene 1815) (UniProt P21917); assay: NVS_GPCR_hDRD4.4: NovaScreen (NVS) G Protein-Coupled Receptor Assay for human Dopamine Receptor D4.4 (DRD4.4) (AID 2283264)
Outline: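 Filter-binding assay with a tritiated or iodinated ligand, cell-free receptor prepared from CHO, 1 hour. Loss of bound radioactivity versus DMSO; single 25 uM duplicate screen, then concentration-response for actives.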

[15] = target: human Serotonin, 5-Hydroxytryptamine Receptor 6 (5HT6), HTR6 (gene 3362) (UniProt P50406); assay: NVS_GPCR_h5HT6: NovaScreen (NVS) G Protein-Coupled Receptor Assay for human Serotonin, 5-Hydroxytryptamine Receptor 6 (5HT6) (AID 2283253)
Outline: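 Filter scintillation counting of radioligand displacement from HEK293-expressed 5HT6, 1 hour post-dose, with loss of signal relative to DMSO. Single 25 uM duplicates first, with concentration series for confirmation.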

[16] = target: Type-1 angiotensin II receptor (Homo sapiens) (UniProt P30556); assay: NVS_GPCR_hAT1: NovaScreen (NVS) G Protein-Coupled Receptor Assay for human Angiotensin II receptor type 1 (AT1) (AID 2283263)
Sequence of Type-1 angiotensin II receptor (Homo sapiens) (P30556 whole entry, looked up): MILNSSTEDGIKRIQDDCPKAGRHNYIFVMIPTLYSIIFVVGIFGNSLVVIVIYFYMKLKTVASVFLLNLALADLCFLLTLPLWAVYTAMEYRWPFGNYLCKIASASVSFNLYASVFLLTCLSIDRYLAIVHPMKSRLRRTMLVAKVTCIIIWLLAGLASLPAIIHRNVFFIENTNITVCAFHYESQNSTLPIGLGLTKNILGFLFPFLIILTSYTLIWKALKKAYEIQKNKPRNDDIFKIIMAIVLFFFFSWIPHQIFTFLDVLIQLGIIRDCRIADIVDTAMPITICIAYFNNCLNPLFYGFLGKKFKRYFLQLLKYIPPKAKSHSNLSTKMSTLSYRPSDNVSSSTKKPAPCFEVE
Outline: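 Hits from a 25 uM duplicate screen (threshold e.g. 30% inhibition) were run in concentration-response with 50 uM top concentration. Displacement of specific radioligand from KAN-TS membrane preparations measured after 3 h by filter scintillation, DMSO as baseline.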

[17] = target: human Endothelin Receptor Type A (ETA), EDNRA (gene 1909) (UniProt P25101); assay: NVS_GPCR_hETA: NovaScreen (NVS) G Protein-Coupled Receptor Assay for human Endothelin Receptor Type A (ETA) (AID 2283265)
Outline: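 Binding of radioligand to membrane protein extracted from SH-SY5Y cells was read by filtration and scintillation after 3 h. Compounds were screened at 25 uM in duplicate, with hits followed up in singleton concentration series to 50 uM.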

[18] = target: human Adrenergic, Beta 3 Receptor (Adrb3), ADRB3 (gene 155) (UniProt P13945); assay: NVS_GPCR_hAdrb3: NovaScreen (NVS) G Protein-Coupled Receptor Assay for human Adrenergic, Beta 3 Receptor (Adrb3) (AID 2283262)
Outline: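 A cell-free filter binding assay read by scintillation counting, with displacement of a specific radioligand measured after 1 hour. The receptor source was SK-N-MC extracts (cells pretreated with isoproterenol and 8-bromo-cAMP). Compounds were first tested at 25 uM in duplicate and then in concentration series.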

[19] = target: human Endothelin Receptor Type B (ETB), EDNRB (gene 1910) (UniProt P24530); assay: NVS_GPCR_hETB: NovaScreen (NVS) G Protein-Coupled Receptor Assay for human Endothelin Receptor Type B (ETB) (AID 2283267)
Outline: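 Filter-based scintillation readout of radioligand displacement, 4 h, using membranes from human astrocytoma cells. Actives from a 25 uM duplicate screen were retested in concentration-response (top 50 uM) relative to DMSO baseline.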

[20] = target: human Serotonin, 5-Hydroxytryptamine Receptor 2A (5HT2A), HTR2A (gene 3356) (UniProt P28223); assay: NVS_GPCR_h5HT2A: NovaScreen (NVS) G Protein-Coupled Receptor Assay for human Serotonin, 5-Hydroxytryptamine Receptor 2A (5HT2A) (AID 2283249)
Outline: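 Radioligand displacement on human cortex tissue extract, counted by filtration and scintillation 1.5 h post-dosing. Initial single-concentration screen at 25 uM in duplicate, concentration series in follow-up; DMSO as baseline.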

CC(C)Oc1cc(-n2nc(C(C)(C)C)oc2=O)c(Cl)cc1Cl
outcome [1]: inactive

CCOc1cc(Oc2ccc(C(F)(F)F)cc2Cl)ccc1[N+](=O)[O-]
outcome [2]: inactive
outcome [3]: inactive

COc1ccc(C(c2ccc(OC)cc2)C(Cl)(Cl)Cl)cc1
outcome [3]: inactive
AC50 [4]: 6.77 µM (active)
outcome [5]: inactive
outcome [6]: inactive
outcome [7]: inactive
outcome [8]: inactive

CCOC(=O)CC(SP(=S)(OC)OC)C(=O)OCC (stereo not drawn)
AC50 [9]: 15.2 µM (active)
AC50 [4]: 4.74 µM (active)
AC50 [10]: 5.74 µM (active)

CCCCNC(=O)OCC#CI
outcome [11]: inactive
AC50 [9]: 37.9 µM (active) and 40.9 µM (active)
AC50 [4]: 9.47 µM (active) and 15.2 µM (active)

COC(=O)N(OC)c1ccccc1COc1ccn(-c2ccc(Cl)cc2)n1
AC50 [4]: 5.54 µM (active)
AC50 [12]: 0.944 µM (active)

CCCCNC(=O)n1c(NC(=O)OC)nc2ccccc21
outcome [4]: inactive

N#CC(CCc1ccc(Cl)cc1)(Cn1cncn1)c1ccccc1 (stereo not drawn)
outcome [13]: inactive

Cc1ccc(-c2c(Cl)nc(C#N)n2S(=O)(=O)N(C)C)cc1
outcome [2]: inactive
outcome [14]: inactive
outcome [8]: inactive

CN(C)C(=S)SSC(=S)N(C)C
outcome [9]: inactive
AC50 [15]: 5.18 µM (active)
AC50 [12]: 6.92 µM (active)
outcome [5]: inactive

C=CCC1=C(C)C(OC(=O)C2C(C=C(C)C)C2(C)C)CC1=O (stereo not drawn)
outcome [2]: inactive
outcome [5]: inactive
outcome [6]: inactive
outcome [16]: inactive
outcome [17]: inactive

OC(c1ccc(Cl)cc1)(c1cncnc1)c1ccccc1Cl (stereo not drawn)
outcome [3]: inactive
AC50 [9]: 9.41 µM (active)
AC50 [15]: 8.03 µM (active)
AC50 [4]: 4.96 µM (active)
outcome [7]: inactive

O=C(Nc1ccccc1)Nc1ccnc(Cl)c1
AC50 [3]: 7.13 µM (active)
AC50 [12]: 14.1 µM (active)
AC50 [13]: 11.6 µM (active)
AC50 [6]: 11.2 µM (active)
outcome [18]: inactive

CS/C(C)=N/OC(=O)N(C)SN(C)C(=O)O/N=C(\C)SC
AC50 [9]: 25 µM (active)

CCCCC(CC)COC(=O)c1ccccc1C(=O)OCC(CC)CCCC (stereo not drawn)
outcome [4]: inactive

CCCC1COC(Cn2cncn2)(c2ccc(Cl)cc2Cl)O1 (stereo not drawn)
AC50 [9]: 16.6 µM (active)

CC1COC(Cn2cncn2)(c2ccc(Oc3ccc(Cl)cc3)cc2Cl)O1 (stereo not drawn)
AC50 [3]: 6.37 µM (active)
outcome [9]: inactive
outcome [12]: inactive
outcome [19]: inactive

COc1nc(NC(C)C)nc(NC(C)C)n1
AC50 [4]: 8.99 µM (active)
AC50 [10]: 9.33 µM (active)

CCNc1nc(Cl)nc(NCC)n1
outcome [20]: inactive

CO/C=C(/C(=O)OC)c1ccccc1Oc1cc(Oc2ccccc2C#N)ncn1
outcome [11]: inactive
AC50 [9]: 12.3 µM (active) [middle of 4 runs]
AC50 [4]: 6.85 µM (active) [middle of 4 runs]
AC50 [12]: 5.24 µM (active)
outcome [5]: inactive

Cc1cc(Cl)ccc1OCC(=O)O
outcome [3]: inactive

CNC(=S)S
outcome [1]: inactive

C#CCOS(=O)OC1CCCCC1Oc1ccc(C(C)(C)C)cc1 (stereo not drawn)
outcome [2]: inactive
AC50 [3]: 35 µM (active)
AC50 [12]: 25 µM (active)
outcome [5]: inactive
outcome [16]: inactive

CCNc1nc(Cl)nc(NC(C)C)n1
outcome [3]: inactive
AC50 [4]: 5.9 µM (active)
AC50 [10]: 4.96 µM (active) and 6.26 µM (active)
outcome [10]: inactive
outcome [16]: inactive
outcome [1]: inactive

Fc1ccc(Oc2ccnc3cc(Cl)cc(Cl)c23)cc1
outcome [20]: inactive
outcome [3]: inactive
outcome [13]: inactive

CON(C)C(=O)Nc1ccc(Cl)c(Cl)c1
AC50 [3]: 7.75 µM (active)

COP(=S)(OC)Oc1nc(Cl)c(Cl)cc1Cl
outcome [1]: inactive

Oc1ccccc1-c1ccccc1
outcome [12]: inactive
outcome [10]: inactive

CCCN(CCC)c1c([N+](=O)[O-])cc(S(N)(=O)=O)cc1[N+](=O)[O-]
outcome [3]: inactive
AC50 [4]: 6.48 µM (active)
outcome [10]: inactive

COc1nc(C)nc(NC(=O)NS(=O)(=O)c2ccccc2CCC(F)(F)F)n1
outcome [3]: inactive

CCON=C(CC)C1=C(O)CC(c2c(C)cc(C)cc2C)CC1=O (stereo not drawn)
AC50 [2]: 4.89 µM (active)
outcome [3]: inactive
AC50 [13]: 4.3 µM (active)
